Laboratory results reported in PubChem BioAssay AID1671192 (National Center for Advancing Translational Sciences (NCATS), 2021).
Results filed as inconclusive are left out. Calls of active or inactive are those of the source. Calls follow the shape of the dose curve; as a rule, active = well fitted curve in the direction sought with a large enough effect; inconclusive = small, poorly fitted or top-dose-only effect, or another doubt; inactive = no such curve, though single readings can be large or run the other way.

Molecular target: Polyunsaturated fatty acid lipoxygenase ALOX15 (Homo sapiens) (UniProt P16050)
Test: Counterscreen qHTS for inhibitors of human arachidonate 12S-lipoxygenase (ALOX12): ALOX15 Assay
Conditions: purified ALOX15 enzyme activity; series mostly up to 110 µM
Procedure, shortened: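 Xylenol orange–ferric complex formation, read as the 573 nm to 405 nm absorbance ratio, tracks product from 50 uM arachidonic acid turned over for 30 min at RT. Enzyme is 40 nM ALOX15, pH 7.5 HEPES buffer, compound-preincubated 15 min.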

Sequence of Polyunsaturated fatty acid lipoxygenase ALOX15 (Homo sapiens) (P16050 whole entry, looked up): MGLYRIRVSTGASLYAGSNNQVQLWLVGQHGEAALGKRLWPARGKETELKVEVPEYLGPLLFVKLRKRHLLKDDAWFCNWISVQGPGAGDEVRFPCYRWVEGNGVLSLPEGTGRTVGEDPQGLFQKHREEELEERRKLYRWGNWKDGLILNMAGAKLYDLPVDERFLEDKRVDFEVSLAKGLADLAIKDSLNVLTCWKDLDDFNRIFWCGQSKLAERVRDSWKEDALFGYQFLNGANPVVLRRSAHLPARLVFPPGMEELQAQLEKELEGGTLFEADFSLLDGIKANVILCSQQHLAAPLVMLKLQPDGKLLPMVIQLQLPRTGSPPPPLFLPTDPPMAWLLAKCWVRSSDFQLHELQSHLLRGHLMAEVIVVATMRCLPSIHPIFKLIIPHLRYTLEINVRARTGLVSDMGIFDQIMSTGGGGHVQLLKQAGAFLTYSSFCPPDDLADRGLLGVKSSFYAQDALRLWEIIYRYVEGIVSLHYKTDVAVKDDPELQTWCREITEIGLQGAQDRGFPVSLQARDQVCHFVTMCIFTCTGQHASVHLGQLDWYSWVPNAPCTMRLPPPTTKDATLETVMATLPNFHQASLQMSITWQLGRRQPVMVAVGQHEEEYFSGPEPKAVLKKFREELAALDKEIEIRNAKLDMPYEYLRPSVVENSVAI

Compound	outcome
CN1CCCC2(Cc3ccccc3CN(C(=O)c3ccc(Cl)cc3)C2)C1 (centres undefined)	inactive
O=[S+]([O-])(c1ccccc1)N1CC(Oc2ccc(F)c(F)c2)C1	inactive
N#Cc1ccc(CN2CC(Oc3ccc(F)cc3F)C2)cc1	inactive
O=C1Nc2ccccc2CC12CN(Cc1c[nH]c3ccccc13)C2	inactive
O=C(c1ccc(Cl)cc1)N1CC2(CCCN(Cc3ccc(Cl)cc3)C2)Cc2ccccc21 (centres undefined)	inactive
O=C1NCc2ccccc2CC12CCCN2Cc1ccc(OC(F)(F)F)cc1 (centres undefined)	inactive
CN1CC(=O)N(C2CCNCC2)Cc2c1ncnc2N1CCCC(O)C1 (centres undefined)	inactive
c1ccc(CN2CC(Oc3ccc4c(c3)OCO4)C2)cc1	inactive
CCCC(=O)N1Cc2ccccc2CC2(CCCN(CC3CCNC3)C2)C1 (centres undefined)	inactive
O=C(c1ccncc1)N1CCN(c2ccc(Cl)nn2)C(=O)C1	inactive
COc1ccc(OC2CN(Cc3ccc(F)cc3)C2)cc1	inactive
COc1ccc(CNc2ncnc3c2CN(C2CCCNC2)C(=O)CN3C)cc1 (centres undefined)	inactive
NCCC(=O)N1Cc2ccccc2CC2(CCCCN2CC2CCNCC2)C1 (centres undefined)	inactive
CC(C)CCN1CCn2c(nn(-c3ccc(Cl)cc3)c2=O)C1	inactive
O=C1NCc2ccccc2CC12CCN(Cc1cc(F)ccc1F)C2 (centres undefined)	inactive
O=C(O)CCC(=O)N1Cc2ccccc2CC2(CCCN2Cc2cccnc2)C1 (centres undefined)	inactive
CNC(C)c1c(F)cccc1F (centres undefined)	inactive
CCN(c1ccc2c(c1)OCO2)C1CN(C(=O)OC(C)(C)C)C1	inactive
Cc1ccc(CN2CC3(Cc4ccccc4NC3=O)C2)cc1	inactive
